A selection: hits, their analogues and other compounds. The true share with any hit is near 2.1%.
ugtP null kill = kills S. aureus RN4220 lacking UgtP; S. aureus RN4220 ugtP deletion, OD600 growth, 16 h; growth inhibition, % (test concentration not listed); 330,000 compounds, 0.54% hits; AID 1259309; in the data active = growth inhibition above about 68%;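 also: plate controls were untreated wells for no effect and antibiotic for full effect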
PrP UTR inh = inhibition of PrP 5' UTR reporter expression | AID 488862 | 340,000 compounds, 0.35% hits | inhibition, % (test concentration not listed) | cell-based PrP 5' UTR mRNA reporter, plate reader; in the data active = inhibition above about 52%; also: 0 = median of the neutral control wells
PrPC surface inh = reduces human prion protein on the cell surface | cell surface PrPC, TR-FRET read-out | inhibition, % at 13.8 µM | 370,000 compounds, 0.43% hits; in the data active = inhibition above about 24%; also: 0% = median of the test wells and 100% = reference compound wells
PfHsp40 rescue = compounds rescuing yeast from Plasmodium falciparum HSP40 toxicity; S. cerevisiae expressing PfHsp40, growth rescue, ATP luminescence; growth rescue, % at 12.5 µM; 340,000 compounds, 0.68% hits; AID 504582; in the data active = growth rescue above about 28%, passing the limit was not always enough;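 also: yeast W303a lacking pdr1 and pdr3 grown in galactose medium; growth measured after three days at 30 °C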
RN4220 kill = S. aureus RN4220 growth inhibition; inhibition, % (test concentration not listed); OD600, 16 h; AID 1259311; 330,000 compounds, 0.33% hits; in the data active = inhibition above about 85%;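 also: plate controls were untreated cells for no effect and reference antibiotic for full effect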
CCHF vOTU inh-1 = blocks the CCHF virus ovarian tumor domain protease | CCHFV vOTU protease, Pep-AMC fluorescence | inhibition, % at 11.5 µM | 370,000 compounds, 0.55% hits; also: 0% = vehicle wells with enzyme and 100% = no enzyme wells
CCHF vOTU inh-2 = confirmation of CCHF virus vOTU protease inhibitors | shares compounds with CCHF vOTU inh-1 | Recombinant CCHFV vOTU, Pep-AMC fluorescence | inhibition, % at 11.5 µM | 1,900 compounds, 17% hits | AID 686976
* = called active by the depositor; . = no result shown. Rule as the data show it, unless noted: active = inhibition above about 30%; inactive = the rest.

SMILES	ugtP null kill	PrP UTR inh	PrPC surface inh	PfHsp40 rescue	RN4220 kill	CCHF vOTU inh-1	CCHF vOTU inh-2
Cc1ccc(N2C(=O)[C@@H]3[C@H](C2=O)C2c4ccccc4C=CN2[C@@H]3C(=O)c2ccco2)c(C)c1 (stereo partly drawn)	-4.2	-6.7	7.1	0.2	1.4	95.1*	53.0*
COc1ccc(S[C@@H](CCN2CC[C@H](NC(=O)OCc3ccccc3)CCC2=O)c2ccccc2)cc1	.	-16.5	2.5	1.1	.	36.2*	2.0
O=S(=O)(Nc1ccc(O)c2ccccc12)c1cccs1	-3.8	-22.2	-13.1	19.3	17.1	107.7*	-0.7
CCCCCCN1C[C@H](n2cc(COC(=O)c3ccccc3)nn2)[C@@H](O)C[C@@H]1c1ccc(C)cc1	.	.	-3.5	.	.	36.7*	7.9
CC(C)(C)C(=O)[C@@H]1[C@@H]2C(=O)N(c3ccc4c(c3)OCCO4)C(=O)[C@@H]2C2c3ccccc3C=CN21 (stereo partly drawn)	2.0	-12.9	-0.1	-0.5	-3.4	53.5*	-6.6
CC1=C(C(=O)O)N2C(=O)C(NC(=O)c3ccn(C)n3)C2SC1 (stereo not drawn)	3.5	-9.5	-0.8	0.1	4.2	-0.7	.
COc1ccc(OCC(=O)NNC(=S)NC(=O)C2CC2)cc1	-2.8	-12.5	-0.1	-1.3	15.1	-3.5	.
CCN(c1ccc(NC(=O)COC(=O)C2CCN(c3ccc(C(F)(F)F)cn3)CC2)cc1)C(C)C	3.1	-39.3	4.5	-1.1	-1.7	29.9*	22.9
COc1ccc(NC2=C(NCCO)C(=O)c3ccccc3C2=O)cc1	0.9	-74.6	-10.0	-0.4	16.1	87.5*	57.0*
CCOC(=O)C(CNc1ccc(O)cc1)NC(=O)c1ccccc1 (stereo not drawn)	.	.	-11.9	.	.	48.9*	-0.5
CCCCN1C(=S)NCC1Cc1cccc2ccccc12 (stereo not drawn)	4.6	.	.	.	3.5	.	.
Cc1ccc(NC(=O)c2ccc(-n3cccn3)c([N+](=O)[O-])c2)cc1	-3.2	-8.3	-16.4	2.8	8.8	0.2	.
CC(C)C[C@H](NC(=O)c1nc[nH]c1C(=O)NCCCCCNC(=O)OC(C)(C)C)C(=O)OCc1ccccc1	.	-19.2	0.5	6.4	.	30.3*	15.7
CCOc1ccc(N=Nc2c(=O)[nH]n3c(=O)cc(C)[nH]c23)cc1	14.3	2.0	-49.3	-3.2	23.4	35.6*	10.4
Nc1c(N(Cc2ccco2)C(=O)COc2ccccc2Cl)c(=O)[nH]c(=O)n1Cc1ccccc1	3.6	-15.9	-0.1	1.2	4.5	30.7*	-14.9
COc1ccc(C=NNC(=O)OC(C)(C)C)cc1OC	1.8	.	.	.	1.7	.	.
CCN1C(=O)C2C(c3ccc(C)cc3)N3C(=O)N(c4ccc(OC)cc4)C(=O)[C@@]3(Cc3ccc(Cl)cc3)C2C1=O (stereo partly drawn)	-8.4	.	.	.	5.5	.	.
C[C@H]1CNCCN1c1ccc(N2CC[C@@H](O)C2)c(C#N)c1	.	.	-1.7	.	.	34.3*	-19.8
O=C(O)c1cc(-c2ccc(N3CCOCC3)cc2)nn1-c1ccccc1Cl	-1.5	-21.6	-6.6	0.3	5.5	-7.3	.
CC(=O)N1CCN(c2ccc(NC(=O)c3ccc(Br)o3)cc2Cl)CC1	-3.3	-39.4	9.0	-0.2	-0.4	12.6	.
O=C(O)CC1c2ccccc2S(=O)(=O)N1c1ccccc1 (stereo not drawn)	-10.7	.	.	.	4.3	.	.
CC(=NNc1nc(-c2ccccc2F)nc2ccccc12)c1ccccc1O	50.5	.	.	.	2.9	.	.
O=C(COc1ccc(Cl)cc1Cl)NNC(=S)NCc1ccco1	-24.4	-11.8	3.9	3.8	10.3	5.7	.
CCCCN1C(=O)C(=O)NCC1C(C)O (stereo not drawn)	0.0	.	.	.	1.8	.	.
NCC(=NO)c1ccc(Cl)cc1Cl	2.1	.	.	.	1.1	.	.
SMILES	ugtP null kill	PrP UTR inh	PrPC surface inh	PfHsp40 rescue	RN4220 kill	CCHF vOTU inh-1	CCHF vOTU inh-2
COc1ccc(Cc2c(N)nc(N)nc2N)cc1	16.4	-20.5	-2.1	1.6	45.9	9.8	.
CC(C)C(=O)NC(=S)Nc1ccc(S(=O)(=O)N2CCCC2)cc1	5.1	-26.8	10.0	0.3	-2.8	-7.0	.
CCOC(=O)C1C2COc3ccccc3C2N2C(=O)c3ccccc3NC(=O)[C@@]12C (stereo partly drawn)	6.2	.	.	.	2.9	.	.
CCCn1c(=O)c(C(=O)NNC(=O)c2ccc(Cl)cc2Cl)c(O)c2ccccc21	2.7	-9.8	2.1	-0.1	29.7	-4.3	.
COc1ccc(NC(=O)C2CC2)cc1-n1cnnn1	-2.7	-26.6	4.9	-1.2	-1.5	14.2	.
O=c1cc(-c2ccc(Cl)cc2)oc(=O)[nH]1	-0.9	-18.4	9.0	0.4	5.0	-1.4	.
S=C(Nc1ccc2nc(-c3ccccn3)c(-c3ccccn3)nc2c1)N1CCOCC1	4.0	-22.9	-17.3	0.5	-0.6	36.3*	-58.5
Cc1cc(C)c2nc(SCC(=O)NCCN3C(=O)CSC3=O)cc(C)c2c1	10.8	-21.5	2.2	2.7	5.7	-13.3	.
CCN1C(=O)C2C(c3ccc(C)cc3)N3C(=O)N(c4cccc(Cl)c4)C(=O)[C@@]3(Cc3ccccc3)C2C1=O (stereo partly drawn)	6.4	.	.	.	16.3	.	.
c1ccc2c(c1)NCC1CCCN21 (stereo not drawn)	4.4	-24.2	-14.0	-0.4	1.6	36.7*	-1.1
COc1ccc(C(=O)Nc2nc3ccccc3[nH]2)cc1	-1.2	58.8	5.5	-1.3	4.0	18.2	.
O=C1C=C(N2CCCCC2)c2ccccc2C1=O	16.6	.	-13.8	.	18.3	81.8*	81.5*
CCOc1cc(/C=N/Nc2nnc(C)n2N)ccc1OC(C)=O	.	-32.7	-4.4	1.9	.	85.7*	-13.0
CC(C)C[C@H](NC(=O)c1nc[nH]c1C(=O)NC1CCN(C(=O)OC(C)(C)C)CC1)C(=O)OCc1ccccc1	.	-8.0	5.4	10.8	.	31.2*	13.5
Nc1ncnc2c1nc(Br)n2C1OC2COP(=O)(O)OC2C1O (stereo not drawn)	-1.3	.	.	.	5.8	.	.
CC(=O)N1CCc2cc(S(=O)(=O)NC(C(=O)Nc3ccc4c(c3)OCCO4)C(C)C)ccc21 (stereo not drawn)	12.0	-8.1	-5.3	0.5	1.5	29.8*	-6.8
CC(C)(C)c1ccc(-c2cn(C[C@H](Cc3ccccc3)n3c(=O)c4ccccc4n3Cc3ccccc3)nn2)cc1	.	.	2.9	.	.	-5.7	.
O=C(COc1ccc(NC(=O)c2ccccc2)cc1)c1ccccc1	17.8	-15.2	5.7	0.7	5.1	31.2*	-13.0
O=C(NCC1CC1)C1CC1C(NP(=O)(c1ccccc1)c1ccccc1)c1ccccc1 (stereo not drawn)	-0.6	.	.	.	7.1	.	.
Cc1ccc(C(=O)Nc2cccc(C(=O)NN=Cc3ccc(O)cc3)c2)cc1	1.1	.	.	.	1.9	.	.
COC(=O)c1c(C)oc2c1cc(NS(=O)(=O)c1ccc(C(=O)O)cc1)c1ccccc12	11.2	-33.3	-9.0	-0.4	4.8	37.5*	-7.6
